For 82 compounds, inhibition results are on record in PubChem BioAssay AID687016 (The Scripps Research Institute Molecular Screening Center, 2013).

SMILES strings stand for the structures. About 2,800 (0.76%) of roughly 370,000 compounds were called active. This is one part of a sample in which actives are shown more often than they occur. Values without a mark were called inactive. Cut-off read from the data, not from the text of the source: active = inhibition above about 21%; inactive = the rest.

For the experiment, the target named is E3 ubiquitin-protein ligase UHRF1 (Homo sapiens) (UniProt Q96T88). Description: blockers of UHRF1 binding to methyl-oligo – biochemical, TR-FRET, human UHRF1, single concentration, counter-screen for MBD2 inhibitor project, primary screen (AID 687016).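 Note: UHRF1 SRA domain binding a hemimethylated CpG hairpin DNA probe; 0% = median of test compound wells and 100% = reference inhibitor.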 To be noted: UHRF1 binding to methylated oligo, at 4.4 µM, hits give high values.
E3 ubiquitin-protein ligase UHRF1 (Homo sapiens), sequence (Q96T88 whole entry, looked up, the tested form may be a part): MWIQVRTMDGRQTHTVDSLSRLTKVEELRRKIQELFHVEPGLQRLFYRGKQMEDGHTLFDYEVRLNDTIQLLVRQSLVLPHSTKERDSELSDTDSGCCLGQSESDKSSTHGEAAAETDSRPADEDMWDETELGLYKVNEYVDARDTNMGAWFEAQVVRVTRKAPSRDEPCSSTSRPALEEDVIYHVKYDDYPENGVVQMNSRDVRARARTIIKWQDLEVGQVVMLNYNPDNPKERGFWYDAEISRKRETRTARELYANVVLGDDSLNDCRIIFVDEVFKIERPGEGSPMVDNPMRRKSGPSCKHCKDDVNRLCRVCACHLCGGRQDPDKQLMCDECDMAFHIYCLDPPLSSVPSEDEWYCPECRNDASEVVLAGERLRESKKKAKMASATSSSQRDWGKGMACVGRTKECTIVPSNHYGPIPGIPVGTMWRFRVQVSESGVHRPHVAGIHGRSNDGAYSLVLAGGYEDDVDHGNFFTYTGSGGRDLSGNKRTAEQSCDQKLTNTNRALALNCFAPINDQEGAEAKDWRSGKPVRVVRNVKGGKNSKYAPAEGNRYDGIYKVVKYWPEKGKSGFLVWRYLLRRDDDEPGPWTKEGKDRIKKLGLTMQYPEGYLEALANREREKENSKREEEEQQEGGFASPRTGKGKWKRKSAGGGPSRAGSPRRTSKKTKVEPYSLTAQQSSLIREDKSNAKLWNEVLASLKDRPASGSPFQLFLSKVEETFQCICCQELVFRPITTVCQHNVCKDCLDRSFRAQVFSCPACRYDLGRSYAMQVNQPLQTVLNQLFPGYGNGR
As for `O=C(Nc1ccccc1)N1CCN(Cc2nc3ccccc3c(=O)[nH]2)CC1`, the inhibition was 0.95%. With `COC(=O)c1cc(S(=O)(=O)N2CCN(c3ccccc3C)CC2)cn1C`, the inhibition is -0.14%.

Turning to `CN(C)C(=O)c1cccc(-c2cnc3c(NC=O)cc(-c4ccc(C(=O)N5CCOCC5)cc4)cn23)c1`, the inhibition was -6.57%. Consider `COc1ccc(CCn2c(=N)c(C(=O)NCC3CCCO3)cc3c(=O)n4cccc(C)c4nc32)cc1OC` (configuration not stated), for which the inhibition is 24.6% (active). For `COC(=O)C[C@@H]1CC[C@H]2[C@@H](COc3ccc(NS(=O)(=O)CC(F)(F)F)cc3C(=O)N2C)O1`, the inhibition was 1.54%. Turning to `C=CS(=O)(=O)N(Cc1nnn(Cc2ccccc2)c1Br)[C@H](C(=O)OC)C(C)C`, the inhibition was 3.67%. Turning to `COCC(=O)N(C)C[C@H]1Oc2cc(Br)ccc2S(=O)(=O)N([C@H](C)CO)C[C@H]1C`, the inhibition was 0.32%. In the case of `Cc1cc(C(F)(F)F)c(C#N)c(SCC(=O)NC2CC2)n1`, the inhibition is 25.8% (active). The result for `O=C1CC[C@@H](COc2ccc3[nH]cc(-c4ccccc4)c3c2-c2ccccc2)N1` reads -0.59%; that for `CCOC(=O)N1CCN(Cc2nc3c(c(=O)n(C)c(=O)n3C)n2Cc2ccccc2)CC1`, 1.75%; that for `COC(=O)[C@]12C[C@H](CC(=O)NCCCN3CCCC3=O)C(=O)N(CCc3ccc(OC)c(OC)c3)C1=C[C@H](COCc1ccccc1)O[C@@H]2C`, -1.34%. Under `CCOC(=O)[C@]12CCCC=C1N(Cc1ccc(OC)cc1)C(=O)[C@@H]2CC(=O)NCc1cccs1` stands 0.05%. Regarding `COC(=O)C12C=C3CC(c4ccccc4)=C3C(=O)N1Cc1[nH]c3ccccc3c1C2` (configuration not stated), the inhibition was -0.85%. For the compound `CCCCNC(=O)C[C@@H]1C(=O)N(CCc2ccc(Cl)cc2)C2=CCCC[C@]21C(=O)OCC`, the inhibition is -3.97%. As for `COc1ccc(-n2cc(CNC3CCOCC3)c(-c3cccc(F)c3)n2)cc1`, the inhibition is 21.6% (active). In the case of `C[C@@H]1COc2cccc(N3CCCC3)c2S(=O)(=O)N1C`, the inhibition was 0.4%. Under `O=C(c1ccncc1)N1CC[C@H]2[C@H](CCCN2Cc2ccc(F)cc2)C1` stands -0.99%. With `Cc1cc(C(=O)OCC(=O)N2C(C)CCCC2C)c2ccccc2n1` (configuration not stated), the inhibition was 1.46%. The result for `C=CCn1c(=S)[nH]c2scc(-c3ccco3)c2c1=O` reads 42% (active); that for `Cc1noc(C)c1NC(=O)Nc1ccc2c(c1)C(=O)N([C@H](C)CO)C[C@H](C)[C@@H](CN(C)C(=O)Nc1ccc(C(F)(F)F)cc1)O2`, -2.17%. The result for `O=C(COC(=O)c1cccc(Cl)c1)NC(=O)NCc1ccccc1` reads -0.3%; that for `COc1ccc(NC(=O)C2(C)Cc3c(-c4cccc(NC(C)=O)c4)ccnc3O2)cc1OC` (configuration not stated), 3.78%; that for `O=C(Nc1nc2ccc(Cl)cc2s1)c1cc(-c2ccc(Cl)cc2)nc2ccccc12`, 1.94%. Turning to `COc1ccc(CCN2C(=O)N(c3ccc(OC)cc3)C(=O)C2CC(=O)Nc2ccc(OC)cc2)cc1` (configuration not stated), the inhibition was 37.7% (active).

For the compound `COC(=O)c1ccc2nc(-c3ccccc3)c(Cc3ccc(OC)cc3C)n2c1`, the inhibition is 22.1% (active). For the compound `C[C@@H]1ON(C)[C@H]2C[C@H]3c4[nH]c5cccc(-c6ccc7c(c6)OCO7)c5c4CCN3C[C@@H]12`, the inhibition was 4.06%. On to `COc1ccc(C(=O)COC(=O)c2ccc([N+](=O)[O-])s2)cc1OC`, for which the inhibition is 21.7% (active). For the compound `Cc1ccc(NC(=O)OCc2cncs2)cc1`, the inhibition is 49.5% (active). As for `COP(=O)(O)CNC(=O)OCc1ccccc1`, the inhibition was -1.09%.

Take `Nc1ncnc2c1ncn2[C@@H]1O[C@H](C(=O)N2CCSC2)[C@@H](O)[C@H]1O`: the inhibition was 2.48%. Turning to `COc1ccc(C(=O)N2CCC(C(=O)Nc3cccc(C)c3)CC2)cc1OC`, the inhibition is -2.09%. Take `CC(C)C(=O)Nc1cccc(NC(=O)c2ccc([N+](=O)[O-])cc2Cl)c1`: the inhibition is 23.4% (active). Consider `CCN(C(=O)COC(=O)c1cc(S(=O)(=O)N2CCc3ccccc32)ccc1OC)C1CCS(=O)(=O)C1` (configuration not stated), for which the inhibition is -0.66%.

With `CN(CC#CCC(c1ccccc1)c1ccccc1)C(C)(C)C`, the inhibition was -0.47%. As to `CNS(=O)(=O)c1cccc(C(=O)OCC(=O)N2c3ccccc3NC(=O)C2(C)C)c1`, the inhibition was 5.39%. As to `Cc1ccc(C)c(NC(=O)CCS(=O)(=O)c2ccccc2)c1`, the inhibition is 5.41%. The result for `COC(=O)CC1CCc2cc(C)cc(C(CC(C)C)NC(=O)[C@H](CC(C)C)NC(=O)OCc3ccccc3)c2O1` (some centres not stated) reads 4.14%. In the case of `Cc1cc([N+](=O)[O-])nn1CC(=O)Nc1ccc(Cc2ccncc2)cc1`, the inhibition is -2.12%.

`Cc1ccc(C(=O)C2CCN(CC(=O)NCCC(C)C)CC2)cc1`: the inhibition was 9.98%. Consider `CCC(c1ccc(NC(=O)OC(C)(C)C)cc1)c1cc(OC)cc(OC)c1` (configuration not stated), for which the inhibition is -0.84%. Consider `COC(CNC(=O)[C@H](Cc1ccccc1)NC1(C(=O)NC2CCCCC2)CCCCC1)OC`, for which the inhibition is -1.65%. The result for `COC(=O)c1ccc2nc(-c3cccc(Br)c3)c(Cc3ccc(OC)cc3C)n2c1` reads 21.5% (active); that for `CN(C)S(=O)(=O)c1cccc(C(=O)N/N=C\c2ccco2)c1`, -2.24%; that for `CCN(CC)C(=O)CC[C@H]1CC[C@]2(CCCN(Cc3ccc(Cl)cc3)C2)O1`, -2.85%. In the case of `O=C(NCCc1c[nH]c2ccccc12)OCc1cn(-c2c(F)cccc2F)nn1`, the inhibition was -1.24%. The result for `COC(=O)[C@]12C[C@H](CC(=O)NCc3ccccc3)C(=O)N(CCC3=CCCCC3)C1=C[C@H](C(C)C)O[C@@H]2C1CC1` reads 3.6%.

Turning to `Cc1ccc(CN2CCCCC(NC(=O)C3CCCCC3)C2=O)cc1` (configuration not stated), the inhibition is -1.14%. On to `COC(=O)c1ccc2nc(C3CCCCC3)c(Cc3cccc(F)c3)n2c1`, for which the inhibition is 27.9% (active). Under `O=C(NC1CCCCN(Cc2cccc(C(F)(F)F)c2)C1=O)c1ccccc1I` (configuration not stated) stands -2.03%; under `COC(=O)Cc1ccc(OCC(=O)NC2CCCC2)cc1`, 0.36%; under `Cc1cc(/C=N/n2cnnc2)c(C)n1-c1ccc2ncccc2c1`, 0.89%. Consider `C=CCN1C(=O)[C@H](CC(=O)N2CCN(C(=O)OCC)CC2)[C@@]2(C(=O)OCC)CCCC=C12`, for which the inhibition is -2.61%. In the case of `O=C(COC(=O)Cc1ccc([N+](=O)[O-])cc1)NC1CCCCCC1`, the inhibition was 45.9% (active). With `C=CCc1cccc2cc(C(=O)N3CCN(C(=O)OCC)CC3)c(=O)oc12`, the inhibition was -2.84%. The result for `CCCN(CCC)C(=S)Nc1cc(C(=O)OC)ccc1C(=O)OC` reads 20.9% (active); that for `Cc1ccc(C2=CCN(C)C(=O)N2c2ccc(Cl)cc2)cc1`, -4.14%. Take `O=C1C(=O)N(Cc2ccc(-c3ccsc3)cc2)c2ccc(OC(F)(F)F)cc21`: the inhibition was 1.64%. The result for `OC(CN1C2=NCCCN2c2ccccc21)c1ccc(Br)cc1` (configuration not stated) reads 68.9% (active); that for `COc1ccccc1C(=O)NC1CCCCN(C(C)C)C1=O` (configuration not stated), 2.58%.

With `COc1ccc(C#CCNCc2ccc(OC)cc2OC)cc1`, the inhibition was -1.17%. As for `CCCC[C@H]1C2CC(OC(=O)NCc3ccccc3)C(C2)[C@H]2CCCCN21` (some centres not stated), the inhibition is 2.4%. Under `O=C(NCCC1=CCCCC1)C1CCN(S(=O)(=O)c2ccc(Cl)s2)CC1` stands -0.71%; under `C=CCN1C(=O)[C@H](CC(=O)NCCCN2CCCC2=O)[C@@]2(C(=O)OCC)CCCC=C12`, 1.86%; under `COc1nc(N(C)C)nc(N2CC(=O)N(CCNS(=O)(=O)c3ccc(C)cc3)C2=N)n1`, 22.6% (active). The result for `O=C1OC(NC(=O)c2ccccc2)C(N2CCOCC2)=C1Cl` (configuration not stated) reads 0.02%; that for `CCc1ccccc1NC(=O)CSc1nnc(-c2cccs2)o1`, 1.37%. For the compound `CC(c1c[nH]c2ccccc12)c1c(-c2ccccc2)n(C)c2ccccc12` (configuration not stated), the inhibition was 1.29%. Take `CC(=O)Nc1c(-c2ccc(C)cc2)nc2ccc(Cl)cn12`: the inhibition was -0.52%. For the compound `CC(CCN1CCC(C(O)(c2ccccc2)c2ccccc2)CC1)Oc1ccc(C(F)(F)F)cc1` (configuration not stated), the inhibition was 1.26%. In the case of `CCOc1ccc(N(CC(=O)NCCOc2ccccc2OC)S(=O)(=O)c2ccccc2)cc1`, the inhibition is 28% (active). On to `CCCCC(=O)N[C@@H]1CC[C@@]23CCCN2C(=O)CCC[C@H]3[C@H]1C`, for which the inhibition is -2.76%. Regarding `COc1ccccc1NC(=O)C1CCCN1S(=O)(=O)c1ccc(Cl)cc1` (configuration not stated), the inhibition was -0.35%. Regarding `O=C(NCCCNC(=O)c1ccccc1Cl)c1cnccn1`, the inhibition is 4.5%. Under `Cc1ccc(S(=O)(=O)N(CC(=O)N/N=C/c2ccc(F)cc2)c2cccc3cccnc23)cc1` stands 24.1% (active); under `CC(C)(C)c1ccc(CSc2nnc(-c3cccs3)o2)cc1`, -2.34%.

Regarding `CCCn1c(C(Cc2ccccc2)NC(=O)COC)nc2ccccc21` (configuration not stated), the inhibition was -1.58%.

Consider `COc1ccc(C(=O)NCCSc2ccccc2C)cc1`, for which the inhibition is 0.98%. For the compound `Fc1cccc(Cc2c(-c3cccc(Cl)c3)nc3ccc(Br)cn23)c1`, the inhibition is 1.63%. For `Cc1noc(C)c1NC(=O)Nc1ccc2c(c1)C(=O)N([C@H](C)CO)C[C@H](C)[C@@H](CN(C)C(=O)Nc1ccccc1)O2`, the inhibition was 22.9% (active). Take `CC(=O)c1ccccc1NC(=O)COC(=O)C1COc2ccccc2O1` (configuration not stated): the inhibition was 6.15%.

For `COc1ccnc(C(=O)N2CCC(Oc3cccnc3)CC2)c1`, the inhibition is -0.76%. Turning to `COc1ccc(C(=O)N2CCC(C(=O)Nc3ccc(C)cc3)CC2)cc1`, the inhibition was 98.2% (active).

Usually inhibition stands for the change of the read-out against control, counted positive when it falls.
